Bioassay records: PubChem, several laboratories
Sampled rows, rich in hits. Any-hit rate of the full collection: about 4.7%.
MLLE-PAM2 inh = inhibitors of PABP1 MLLE–PAM2 peptide binding, primary screen, biochemical, fluorescence polarization, FITC-PAM2, GST-MLLE; Polyadenylate-binding protein 1 (Homo sapiens), P11940; inhibition, % at 20 µM; hit rate 0.36% among 360,000; in the data active means inhibition above about 35%, passing the limit was not always enough;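 further: plate controls were DMSO wells with GST-MLLE for no effect and wells lacking GST-MLLE protein for full effect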
Target sequence (P11940 whole entry, looked up): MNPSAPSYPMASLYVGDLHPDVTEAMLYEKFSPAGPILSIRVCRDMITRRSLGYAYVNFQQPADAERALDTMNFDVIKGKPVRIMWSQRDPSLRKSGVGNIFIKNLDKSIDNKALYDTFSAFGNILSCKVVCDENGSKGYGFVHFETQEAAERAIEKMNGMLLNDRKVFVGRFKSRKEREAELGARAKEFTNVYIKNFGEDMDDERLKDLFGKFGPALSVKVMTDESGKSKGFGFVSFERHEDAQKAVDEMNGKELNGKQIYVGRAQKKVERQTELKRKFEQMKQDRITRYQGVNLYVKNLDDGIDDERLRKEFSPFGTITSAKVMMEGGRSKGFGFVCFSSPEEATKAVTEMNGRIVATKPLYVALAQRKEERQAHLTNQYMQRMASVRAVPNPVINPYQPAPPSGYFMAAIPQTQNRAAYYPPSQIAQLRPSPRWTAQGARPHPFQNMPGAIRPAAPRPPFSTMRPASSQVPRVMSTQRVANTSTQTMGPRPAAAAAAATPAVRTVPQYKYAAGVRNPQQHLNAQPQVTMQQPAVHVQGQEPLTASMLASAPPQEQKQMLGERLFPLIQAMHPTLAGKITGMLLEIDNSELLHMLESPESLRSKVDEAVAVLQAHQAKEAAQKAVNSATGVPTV
PABP polyA inh = PABP poly(A) RNA binding inhibitors, primary screen, biochemical, fluorescence polarization, uHTS | inhibition, % at 35 µM | hit rate 1% among 290,000 | AID 2014, 2009 | Polyadenylate-binding protein 1 (Homo sapiens), P11940;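 further: calls also rest on retests at 20 µM and on dose response follow-up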
eIF4H inh = human eIF4H binding inhibitors, primary screen, translation initiation inhibitor project, biochemical, uHTS, fluorescence polarization | Eukaryotic translation initiation factor 4H (Homo sapiens), Q15056 | hit rate 0.94% among 290,000 | inhibition, % at 35 µM | eIF4H fluorescence polarization binding assay;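 further: calls also rest on retests at 20 µM and on dose response follow-up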
UBC9 SUMO inh = inhibitors of in vitro SUMOylation cascade, primary screen, biochemical, HTRF, uHTS; inhibition, % at 35 µM; SUMO-conjugating enzyme UBC9 (Homo sapiens), P63279; hit rate 0.36% among 290,000; HTRF SUMOylation assay, SAE1/SAE2 + UBC9; AID 2006, 2009; in the data active means inhibition above about 50%, passing the limit was not always enough
Efflux pump mplx = inhibitors of Candida efflux pumps in yeast, primary screen, S. cerevisiae, Nile Red, multiplex; S. cerevisiae Candida pump triplex; AID 485275, 2010; inhibition, % at 10 µM; hit rate 0.44% among 330,000;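 active means plate passing quality check with inhibition over a set limit, or well fluorescence over plate mean plus 4 SD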;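 further: Nile Red retained in pooled yeast measured as flow cytometry median fluorescence; 0% = buffer negative control and 100% = Enniatin B positive control; higher means more Nile Red kept so more efflux inhibition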
ALR H2O2 inh = inhibitors of human ALR sulfhydryl oxidase, primary screen, biochemical, H2O2 detection, HRP-luminol luminescence, single point; FAD-linked sulfhydryl oxidase ALR (Homo sapiens), P55789; purified ALR, DTT oxidation; inhibition, % (no concentration beside the values); hit rate 3.8% among 290,000;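 active means mean replicate inhibition above about 79%, with every replicate also reaching it, limit read from the data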
Yeast cmpd fluor = compound fluorescence in yeast efflux pump counter-screen | shares compounds with Efflux pump mplx | fluorescence ratio to DMSO, % at 10 µM | S. cerevisiae AD/pABC3, flow cytometry | hit rate 4% among 1,700;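 active means fluorescence ratio to DMSO above its plate's cutoff, the plate mean ratio plus 5 SD, cut at about 210% in these data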;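 further: unstained yeast with no Nile Red so the signal is compound autofluorescence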
Mdr1 pump inh = inhibitors of Candida albicans Mdr1 efflux, confirmation, flow cytometry, singleplex, Cherry Pick1 set | shares compounds with Efflux pump mplx | S. cerevisiae AD/CaMDR1, Nile Red efflux | inhibition, % at 10 µM | hit rate 1% among 1,700 | AID 588518, 2011; in the data active means inhibition above about 26%;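 further: 0% = DMSO vehicle and 100% = reference inhibitor; higher means more Nile Red retained so more efflux inhibition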
Cdr2 pump inh = inhibitors of Candida albicans Cdr2 efflux pump, confirmation, S. cerevisiae AD/CaCDR2, flow cytometry, cherry pick 1, singleplex; shares compounds with Efflux pump mplx; hit rate 4% among 1,700; Nile Red retention ratio vs DMSO, % at 10 µM; Nile Red retention; in the data active means Nile Red retention ratio vs DMSO above about 190%;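 further: higher ratio means more blocking of Cdr2 efflux of the dye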
CaCdr1 efflux inh = inhibitors of Candida albicans Cdr1 efflux pump, confirmation, S. cerevisiae AD/CaCDR1, flow cytometry, cherry pick 1, singleplex. hit rate 1% among 1,700. Nile Red efflux. inhibition, % at 10 µM. shares compounds with Efflux pump mplx;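 active means inhibition above the screen-wide mean plus twice its standard deviation, cut at about 32% in these data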
Active calls of the source: *; . = not tested or not shown. Unless noted, how the calls were made is not given here.

SMILES	MLLE-PAM2 inh	PABP polyA inh	eIF4H inh	UBC9 SUMO inh	Efflux pump mplx	ALR H2O2 inh	Yeast cmpd fluor	Mdr1 pump inh	Cdr2 pump inh	CaCdr1 efflux inh
Cc1ccc2ncccc2c1NS(=O)(=O)c1ccccc1	-111	39	8	0	0	.	.	.	.	.
Cc1csc(SCC(=O)Nc2ccc3c(c2)OCCO3)n1	0	-12	4	8	0	-11	.	.	.	.
O=C(Cn1nc(-c2ccc(F)cc2)ccc1=O)Nc1ccc(C(=O)NC2CC2)cc1	11	4	-2	8	0.4*	-4	81	0	89	0
CC1=NN(C(=O)c2ccc(C)cc2)C(O)(C(F)(F)OC(F)(F)F)C1 (stereo not given)	-1	-4	0	14	0	18	.	.	.	.
Cc1cc(C)c(C(=O)CSC2=NC(N)=C(C#N)C3(CCCCC3)C2C(N)=O)cc1C (stereo not given)	25	-3	8	1	1.3*	53	100	0	107	0
O=C(COC(=O)COc1cccc(Br)c1)Nc1ccc(F)cc1F	-16	.	.	.	0	.	.	.	.	.
O=C(Nc1ccc2nc3n(c(=O)c2c1)CCCCC3)c1cc([N+](=O)[O-])ccc1F	-8	4	3	0	0.7*	5	94	0	90	0
O=C(NCc1ccco1)c1cnc2ccccn2c1=O	19	9	-2	5	0	-9	.	.	.	.
COc1ccc(-c2sc3ccccc3c2-c2ccc(OCCN(C)C)cc2)cc1	9	.	.	.	1	-8	91	0	97	0
Cc1ccc2c(nc3s/c(=C\c4ccc(-c5ccccc5C(=O)O)o4)c(=O)n32)c1C	-107	38	43	29	0.7*	-4	102	0	121	0
COc1ccc(C(=O)N2CCN(c3ccccn3)CC2)cc1[N+](=O)[O-]	7	-10	6	13	0	1	.	.	.	.
COc1cc(/C=C2\SC(=S)N(NS(=O)(=O)c3ccc(C)cc3)C2=O)ccc1O	-90	6	28	15	0	99*	117	0	109	0
Cc1nc(N/N=C/c2cccc(F)c2)cc(N2CCOCC2)n1	1	16	-2	9	0	6	.	.	.	.
N#Cc1ccc(OCC(=O)N2CCN(c3ccc(C(F)(F)F)cn3)CC2)cc1	-92	.	.	.	0.8*	1	109	0	108	0
O=C1CCN(Cc2ccc(Cl)cc2)N1	19	4	1	7	2.1*	7	98	0	90	0
CC(=O)c1ccc(N2CCN(S(=O)(=O)c3ccc4c(c3)CCC(=O)N4)CC2)cc1	6	.	.	.	.	.	.	.	.	.
O=C(CN1CCCc2ccccc21)N/N=C/c1c(O)ccc2ccccc12	-65	-15	6	-10	13*	-13	94	0	106	0
Cc1ccc(S(=O)(=O)Nc2cc(C(C(=O)OC(C)C)C(=O)C(F)(F)F)c(O)c3ccccc23)c(C)c1 (stereo not given)	18	34	-10	-12	13*	3	88	0	96	0
Cc1ccccc1OCCOC(=O)c1cc(S(=O)(=O)N2CCCCC2)ccc1N1CCOCC1	-1	.	.	.	0	-29	.	.	.	.
CC(/C=C1\SC(=S)N(NC(=O)c2ccncc2)C1=O)=C\c1ccccc1	-6	18	-6	-8	0	24	88	0	87	0
Cc1ccc(-n2c(=O)[nH]c3c(C(N)=O)nc(-c4ccc(C)o4)nc32)cc1	17	-2	0	12	0	66	99	0	93	0
O=Cc1cn(CC(=O)Nc2ccc3c(c2)OCO3)c2ccccc12	-2	-1	3	23	1.1*	-14	104	0	109	0
COCCNC(=O)C1(C)CCN(C(=O)Cc2ccc(OC)c(OC)c2)C1 (stereo not given)	5	.	.	.	.	.	.	.	.	.
O=Cc1cccc(Oc2ccc([N+](=O)[O-])cc2[N+](=O)[O-])c1	-2	1	1	-5	0.7*	-36	100	0	101	0
COc1ccc(-n2ncc3c2CC(C)(C)CC3NC(=O)c2cn[nH]c2)cc1 (stereo not given)	-6	1	-2	-1	0	-3	97	0	82	0
SMILES	MLLE-PAM2 inh	PABP polyA inh	eIF4H inh	UBC9 SUMO inh	Efflux pump mplx	ALR H2O2 inh	Yeast cmpd fluor	Mdr1 pump inh	Cdr2 pump inh	CaCdr1 efflux inh
COc1ccccc1-c1nnc(SCC(=O)Nc2ccc(N3CCOCC3)cc2)n1N	11	.	.	.	0	29	.	.	.	.
Cc1ccc(NC(=O)CSc2ncn(-c3ccccc3)n2)cc1C	8	0	2	-6	0	-3	.	.	.	.
CC(=O)Oc1cccc(/C=c2\sc3nc(-c4ccco4)nn3c2=O)c1	16	6	18	8	0	-5	79	0	89	0
CC(C)Cn1c(SCC(=O)c2ccc(Cl)s2)nnc1-c1ccco1	0	13	0	11	1.1*	48	100	0	107	0
O=[N+]([O-])c1ccc(Nc2ccccc2)nc1	-6	-2	37	-17	30*	-2	96	0	107	0
O=C(CSc1ccccc1)NCc1ccco1	22	-1	6	18	0	49	.	.	.	.
N#CC1=C(N)C(C#N)(C#N)[C@H](c2cccnc2)[C@H]2CN(C(=O)OCc3ccccc3)CC=C12	26	-2	31	0	0	25	.	.	.	.
Cc1cc(C(=O)NNS(=O)(=O)c2ccc(C(C)(C)C)cc2)nn1C(C)(C)C	-10	-3	-4	24	0.6*	27	101	0	108	0
Cc1cc2oc(=O)c(CC(=O)NCCCN(C)C)c(C)c2c2occ(C(C)(C)C)c12	.	3	3	17	0.9*	3	108	0	89	0
CCCc1cc(=O)[nH]c(SCc2ccc(F)cc2)n1	-4	6	-2	1	0	-9	.	.	.	.
O=C(CSc1nnc(-c2ccncc2)n1CC1CCCO1)Nc1ccccc1Cl (stereo not given)	1	0	0	9	0.5*	7	99	0	107	0
